Assay results published in the supplement of paper PMC7366291.
Where a name gives a salt, the structure may show the parent alone. ± gives the standard deviation or the standard deviation of the averaged measurements.

Assays:
Settings in all cases: 25 µM; exposure: 24-48 hpf
[1] = test system: Danio rerio Tg(wt1b:EGFP) embryo, pronephros; experiment: glomerular separation, fold change vs DMSO control; higher = glomeruli further apart (abnormal)
Procedure, shortened: (§1)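 Dechorionated Tg(wt1b:EGFP) zebrafish embryos were kept from 24 to 48 hpf at 28.5°C in HEPES-buffered E3 containing 0.003% PTU, 0.5% DMSO and 25 μM compound. The pronephroi were then imaged from the dorsal side in agarose-filled 96-well plates at 470 nm with 10 z-slices, and 16 reference points were placed by hand on maximum projections in Fiji so that a macro could calculate distances and angles. Values lying more than 2 SD from the mean of a feature were discarded. Every feature is given as a fold change against the mean of DMSO-treated embryos from the same day.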

[2] = test system: Danio rerio Tg(wt1b:EGFP) embryo, pronephros; experiment: glomerular width (mean of left and right), fold change vs DMSO control; higher = wider glomerulus
Procedure, shortened: as §1

[3] = test system: Danio rerio Tg(wt1b:EGFP) embryo, pronephros; experiment: fraction of imaged embryos annotated as normal kidney; higher = less nephrotoxic; extreme values may be limits of the assay
Procedure, shortened: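 From 24 to 48 hpf at 28.5°C, dechorionated Tg(wt1b:EGFP) zebrafish embryos in 12-well plates were kept in 5 mM HEPES-buffered E3 with 0.003% PTU, 0.5% DMSO and 25 μM compound. Pronephroi were imaged by widefield fluorescence at 470 nm and judged by eye from maximum projections. Reported is the proportion of embryos per treatment in the normal-kidney category.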

[4] = test system: Danio rerio Tg(wt1b:EGFP) embryo, pronephros; experiment: pronephric angle neck segment to proximal convoluted tubule (mean of left and right), fold change vs DMSO control; higher = larger pronephric angle
Procedure, shortened: as §1

Structure (SMILES) | glomerular separation [1] | glomerular width [2] | fraction of imaged embryos annotated as normal kidney [3] | pronephric angle neck segment [4]
CC(C(=O)O)c1ccc(C(=O)c2ccccc2)s1 (configuration not stated) [Tiaprofenic acid] | 1.58 ± 0.4 | 1.07 ± 0.067 | 0.667 | 1.03 ± 0.015
CC(C)Cn1cnc2c(N)nc3ccccc3c21 [Imiquimod] | 0.76 ± 0.31 | 0.944 ± 0.089 | 1 | 0.978 ± 0.037
CCCCC[C@H](O)/C=C/[C@H]1[C@H](O)CC(=O)[C@@H]1CCCCCCC(=O)O [Alprostadil] | 1.21 ± 0.52 | 0.867 ± 0.036 | 0.75 | 1.09 ± 0.047
CCN(CC)C(=S)SSC(=S)N(CC)CC [Disulfiram] | 3.4 ± 1.9 | 0.458 ± 0.05 | 0 | 1.7 ± 0.043
Cc1cc(C2CCCCC2)n(O)c(=O)c1 [Ciclopirox ethanolamine] | 6.61 ± 0.93 | 0.503 ± 0.058 | 0 | 1.68 ± 0.05
CC12CC3CC(C)(C1)CC(N)(C3)C2 [Memantine Hydrochloride] | 1 ± 0.34 | 1.05 ± 0.079 | 0.917 | 0.9526 ± 0.0081
C[C@H]1O[C@H](O[C@H]2[C@H](O)[C@@H](O)[C@@H](O[C@H]3[C@H](O)[C@@H](O)C(O)O[C@@H]3CO)O[C@@H]2CO)[C@H](O)[C@@H](O)[C@@H]1N[C@H]1C=C(CO)[C@@H](O)[C@H](O)[C@H]1O (some centres not stated) [Acarbose] | 0.951 ± 0.24 | 0.879 ± 0.1 | 0.833 | 1.02 ± 0.014
CC(=O)O[C@H]1C(=O)[C@@]2(C)[C@H]([C@H](OC(=O)c3ccccc3)[C@]3(O)C[C@H](OC(=O)[C@H](O)[C@@H](NC(=O)c4ccccc4)c4ccccc4)C(C)=C1C3(C)C)[C@]1(OC(C)=O)CO[C@@H]1C[C@@H]2O [Paclitaxel] | 1.59 ± 0.55 | 1.06 ± 0.015 | 1 | 0.964 ± 0.021
N=C(N)NCC1COC2(CCCCC2)O1 (configuration not stated) [Guanadrel sulfate] | 0.935 ± 0.45 | 1.02 ± 0.071 | 0.75 | 0.992 ± 0.012
CCN(CC)CCOC(=O)c1ccc(N)cc1 [Procaine hydrochloride] | 0.828 ± 0.2 | 1.057 ± 0.0024 | 0.667 | 1.081 ± 0.0098
CC1=C(CC(=O)O)c2cc(F)ccc2/C1=C\c1ccc([S+](C)[O-])cc1 (configuration not stated) [Sulindac] | 0.735 ± 0.15 | 0.8774 ± 0.0075 | 0.667 | 1.0374 ± 0.00064
CCN(CC)CCNC(=O)c1ccc(N)cc1 [Procainamide hydrochloride] | 0.95 ± 0.48 | 1.11 ± 0.027 | 0.455 | 1.1 ± 0.22
CCN(CC)CCOc1ccc(C(=C(Cl)c2ccccc2)c2ccccc2)cc1 [Clomiphene citrate (Z,E)] | 1.1 ± 0.41 | 0.981 ± 0.019 | 0.75 | 0.974 ± 0.053
CC(=O)OCC(=O)[C@@]1(O)CC[C@H]2[C@@H]3CCC4=CC(=O)CC[C@]4(C)[C@@]3(F)[C@@H](O)C[C@@]21C [Fludrocortisone acetate] | 1.6 ± 0.63 | 1.23 ± 0.023 | 0.583 | 1.18 ± 0.16
Cc1nc2ccccn2c(=O)c1CCN1CCC(C(=O)c2ccc(F)cc2)CC1 [Pirenperone] | 0.831 ± 0.3 | 1.05 ± 0.037 | 1 | 0.924 ± 0.0096
O=C(Nc1cccc2c(=O)cc(-c3nnn[nH]3)oc12)c1ccc(OCCCCc2ccccc2)cc1 [Pranlukast] | 1.04 ± 0.37 | 1.01 ± 0.019 | 0.833 | 1.01 ± 0.041
OC(CCN1CCCCC1)(c1ccccc1)C1CCCCC1 (configuration not stated) [Trihexyphenidyl-D,L Hydrochloride] | 0.867 ± 0.41 | 0.97 ± 0.04 | 0.833 | 0.985 ± 0.056
CC(=O)N1CCN(c2ccc(OCC3COC(Cn4ccnc4)(c4ccc(Cl)cc4Cl)O3)cc2)CC1 (configuration not stated) [Ketoconazole] | 0.931 ± 0.28 | 1.01 ± 0.082 | 0.75 | 0.994 ± 0.04
CCCCc1nc(Cl)c(CO)n1Cc1ccc(-c2ccccc2-c2nnn[nH]2)cc1 [Losartan] | 0.969 ± 0.39 | 0.9444 ± 0.0062 | 0.75 | 1.04 ± 0.044
COc1ccc(C(=O)c2ccccc2O)c(O)c1 [Dioxybenzone] | 2.57 ± 1.9 | 0.84 ± 0.044 | 0.417 | 1.09 ± 0.018
CC(C)NC[C@@H](O)COc1cccc2ccccc12 [(R)-Propranolol hydrochloride] | 1.07 ± 0.46 | 0.963 ± 0.013 | 0.833 | 0.98475 ± 0.00073
Cc1scc2c1N(C(=O)CN1CCN(C)CC1)c1ccccc1NC2=O [Telenzepine dihydrochloride] | 0.967 ± 0.17 | 0.937 ± 0.032 | 1 | 0.963 ± 0.01
O=C1CCc2cc(OCCCCc3nnnn3C3CCCCC3)ccc2N1 [Cilostazol] | 1.05 ± 0.38 | 1 ± 0.023 | 0.75 | 0.994 ± 0.05
